Reference: the supplement of paper PMC9262897, “Low-cost anti-mycobacterial drug discovery using engineered E. coli” (Nature Communications, 2022)
Counter-ions that a name gives are not always drawn. ± gives the standard deviation of the averaged measurements.

What was measured:
Assay in all cases: growth (OD600 after 10 h); higher = more growth (less inhibition)
[1] = tested on: E. coli TESEC Alr+ wild-type control; details: compound 0.1 mM; raw OD600 reference: median of DMSO wells 0.241, cell-free background 0.041
Description: (§1)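 TESEC Mtb Alr E. coli, or the Alr+ wild-type control, in 384-well plates with Prestwick library compounds at 0.1 mM and 1% DMSO, across arabinose induction levels of 1E3 to 1E7 nM. Growth is read as OD600 after 10 h at 37 °C in triplicate biological replicates.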

[2] = tested on: E. coli TESEC Mtb Alr; details: compound 0.1 mM
Description: as §1

[3] = tested on: E. coli TESEC Mtb Asd; details: compound 0.1 mM
Description: (§2)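 TESEC E. coli strains in which the native enzyme is deleted and replaced by arabinose-inducible Mtb Asd, DapB, CysH or TrpD, each grown in its selective medium. Strains were screened against the Prestwick library at 0.1 mM and 1% DMSO in 384-well format at low and high arabinose induction. Growth is read as OD600 after 10 h in triplicate.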

[4] = tested on: E. coli TESEC Mtb DapB; details: compound 0.1 mM
Description: as §2

[5] = tested on: E. coli TESEC Alr+ wild-type control; details: compound 0.1 mM; raw OD600 reference: median of DMSO wells 0.49, cell-free background 0.052
Description: (§3)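 TESEC Mtb Alr E. coli (ΔaraC ΔtolC ΔentC Δalr ΔdadX, arabinose-inducible Mtb Alr) or the Alr+ wild-type control strain, grown in defined M9-fructose medium without D-alanine in 96-well plates with Prestwick library compounds at 0.1 mM and 1% DMSO. Low Alr induction is 0.1 µM arabinose and high induction is 10 mM arabinose.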

[6] = tested on: E. coli TESEC Mtb Alr; details: compound 0.1 mM; remark: listed apart in the source
Description: as §3

[7] = arabinose 1000 nM, raw OD600 reference: median of DMSO wells 0.294, cell-free background 0.041
[8] = arabinose 10000 nM, raw OD600 reference: median of DMSO wells 0.264, cell-free background 0.041
[9] = arabinose 100000 nM, raw OD600 reference: median of DMSO wells 0.201, cell-free background 0.041
[10] = arabinose 1000000 nM, raw OD600 reference: median of DMSO wells 0.193, cell-free background 0.041
[11] = arabinose 10000000 nM, raw OD600 reference: median of DMSO wells 0.146, cell-free background 0.041
[12] = arabinose induction (level): High, raw OD600 reference: median of DMSO wells 0.331, cell-free background 0.041
[13] = arabinose induction (level): Low, raw OD600 reference: median of DMSO wells 0.417, cell-free background 0.041
[14] = arabinose induction (level): High, raw OD600 reference: median of DMSO wells […], cell-free background 0.041
[15] = arabinose induction (level): Low, raw OD600 reference: median of DMSO wells 0.227, cell-free background 0.041
[16] = arabinose 100 nM, raw OD600 reference: median of DMSO wells 0.413, cell-free background 0.052
[17] = arabinose 10000000 nM, raw OD600 reference: median of DMSO wells […], cell-free background 0.052

Row | SMILES | growth [1] | growth [2, 7] | growth [2, 8] | growth [2, 9] | growth [2, 10] | growth [2, 11] | growth [3, 12] | growth [3, 13] | growth [4, 14] | growth [4, 15] | growth [5] | growth [6, 16] | growth [6, 17]
1 | Cc1cc(=O)n(-c2ccccc2)n1C [Antipyrine] | 0.252 ± 0.0043 | 0.294 ± 0.014 | 0.257 ± 0.0094 | 0.221 ± 0.013 | 0.176 ± 0.0026 | 0.1436 ± 0.0012 | 0.305 ± 0.04 | 0.371 ± 0.014 | 0.191 ± 0.0076 | 0.204 ± 0.0077 | 0.474 ± 0.062 | 0.412 ± 0.0087 | 0.379 ± 0.026
2 | O=C(CCCN1CCC(O)(c2ccc(Cl)cc2)CC1)c1ccc(F)cc1 [Haloperidol] | 0.216 ± 0.0039 | 0.265 ± 0.012 | 0.273 ± 0.0054 | 0.192 ± 0.015 | 0.172 ± 0.0034 | 0.14 ± 0.0019 | 0.395 ± 0.047 | 0.452 ± 0.028 | 0.187 ± 0.0073 | 0.248 ± 0.034 | 0.354 ± 0.006 | 0.4348 ± 0.0041 | 0.239 ± 0.012
3 | O=C(O)c1cn(C2CC2)c2cc(N3CCNCC3)c(F)cc2c1=O [Ciprofloxacin hydrochloride monohydrate] | 0.0408 ± 0.00053 | 0.0398 ± 0.0012 | 0.0399 ± 0.0009 | 0.0402 ± 0.0002 | 0.0391 ± 0.00026 | 0.0402 ± 0.00036 | 0.0484 ± 0.0012 | 0.0498 ± 0.001 | 0.049 ± 0.00046 | 0.0712 ± 0.04 | 0.0505 ± 0.0005 | 0.0528 ± 0.00085 | 0.0527 ± 0.0033
4 | Clc1ccc2c(c1)C(N1CCNCC1)=Nc1ccccc1O2 [Amoxapine] | 0.162 ± 0.0094 | 0.171 ± 0.0069 | 0.16 ± 0.0024 | 0.162 ± 0.0019 | 0.0713 ± 0.0015 | 0.105 ± 0.0015 | 0.178 ± 0.01 | 0.201 ± 0.0093 | 0.159 ± 0.03 | 0.173 ± 0.041 | 0.43 ± 0.061 | 0.396 ± 0.005 | 0.291 ± 0.023
5 | NCCCC[C@H](N[C@@H](CCc1ccccc1)C(=O)O)C(=O)N1CCC[C@H]1C(=O)O [Lisinopril] | 0.257 ± 0.0039 | 0.304 ± 0.0053 | 0.251 ± 0.0067 | 0.213 ± 0.0063 | 0.177 ± 0.0033 | 0.159 ± 0.0064 | 0.35 ± 0.051 | 0.4 ± 0.031 | 0.212 ± 0.0046 | 0.316 ± 0.057 | 0.49 ± 0.035 | 0.41 ± 0.015 | 0.343 ± 0.0091
6 | Nc1ccc(S(=O)(=O)Nc2ccnn2-c2ccccc2)cc1 [Sulfaphenazole] | 0.231 ± 0.0032 | 0.236 ± 0.0082 | 0.1522 ± 0.0011 | 0.197 ± 0.031 | 0.0993 ± 0.0064 | 0.149 ± 0.0051 | 0.335 ± 0.033 | 0.354 ± 0.0096 | 0.163 ± 0.016 | 0.174 ± 0.03 | 0.484 ± 0.04 | 0.429 ± 0.0073 | 0.233 ± 0.15
7 | Nc1ccc(S(N)(=O)=O)cc1 [Sulfanilamide] | 0.249 ± 0.008 | 0.302 ± 0.011 | 0.2715 ± 0.0023 | 0.248 ± 0.014 | 0.205 ± 0.0051 | 0.142 ± 0.0052 | 0.318 ± 0.027 | 0.446 ± 0.0081 | 0.217 ± 0.022 | 0.263 ± 0.038 | 0.507 ± 0.044 | 0.388 ± 0.033 | 0.386 ± 0.0053
8 | CN1CCc2cccc3c2[C@H]1Cc1ccc(O)c(O)c1-3 [R(-) Apomorphine hydrochloride hemihydrate] | 0.0618 ± 0.002 | 0.292 ± 0.0093 | 0.254 ± 0.0078 | 0.181 ± 0.019 | 0.0652 ± 0.0022 | 0.14 ± 0.0033 | 0.152 ± 0.027 | 0.147 ± 0.066 | 0.16 ± 0.0062 | 0.174 ± 0.021 | 0.467 ± 0.025 | 0.407 ± 0.0077 | 0.199 ± 0.11
9 | CC(C)OC(=O)C(C)(C)Oc1ccc(C(=O)c2ccc(Cl)cc2)cc1 [Fenofibrate] | 0.219 ± 0.0026 | 0.235 ± 0.015 | 0.245 ± 0.0051 | 0.143 ± 0.0063 | 0.0897 ± 0.0018 | 0.161 ± 0.0021 | 0.298 ± 0.013 | 0.397 ± 0.039 | 0.176 ± 0.015 | 0.215 ± 0.037 | 0.469 ± 0.026 | 0.401 ± 0.016 | 0.089 ± 0.01
10 | CC[C@@H](CO)NCCN[C@@H](CC)CO [Ethambutol dihydrochloride] | 0.25 ± 0.0032 | 0.291 ± 0.023 | 0.255 ± 0.0099 | 0.216 ± 0.021 | 0.18 ± 0.0035 | 0.147 ± 0.0024 | 0.353 ± 0.067 | 0.39 ± 0.091 | 0.19 ± 0.0055 | 0.2 ± 0.022 | 0.476 ± 0.06 | 0.411 ± 0.0072 | 0.366 ± 0.015
11 | CC(C(=O)O)c1ccc2c(c1)[nH]c1ccc(Cl)cc12 (stereo not drawn) [Carprofen] | 0.0924 ± 0.0058 | 0.116 ± 0.006 | 0.107 ± 0.0066 | 0.1024 ± 0.001 | 0.0781 ± 0.0038 | 0.111 ± 0.0039 | 0.171 ± 0.015 | 0.168 ± 0.044 | 0.201 ± 0.0073 | 0.215 ± 0.011 | 0.594 ± 0.029 | 0.409 ± 0.0018 | 0.149 ± 0.025
12 | C[C@H]1[C@H](NC(=O)/C(=N\OC(C)(C)C(=O)O)c2csc(N)n2)C(=O)N1S(=O)(=O)O [Aztreonam] | 0.161 ± 0.011 | 0.0624 ± 0.0045 | 0.0463 ± 0.0008 | 0.136 ± 0.014 | 0.177 ± 0.005 | 0.172 ± 0.0037 | 0.161 ± 0.009 | 0.11 ± 0.0038 | 0.188 ± 0.0055 | 0.186 ± 0.026 | 0.385 ± 0.016 | 0.0511 ± 0.0047 | 0.277 ± 0.016
13 | CCCc1ncc(C[n+]2ccccc2C)c(N)n1 [Amprolium hydrochloride] | 0.245 ± 0.0098 | 0.284 ± 0.029 | 0.2572 ± 0.0021 | 0.207 ± 0.027 | 0.18 ± 0.0063 | 0.142 ± 0.0046 | 0.359 ± 0.016 | 0.386 ± 0.0088 | 0.187 ± 0.0079 | 0.228 ± 0.05 | 0.497 ± 0.041 | 0.407 ± 0.016 | 0.376 ± 0.028
14 | CN/C(=N\CCSCc1nc[nH]c1C)NC#N [Cimetidine] | 0.249 ± 0.0059 | 0.295 ± 0.023 | 0.252 ± 0.0057 | 0.216 ± 0.028 | 0.179 ± 0.00087 | 0.142 ± 0.0033 | 0.376 ± 0.1 | 0.376 ± 0.045 | 0.181 ± 0.012 | 0.206 ± 0.025 | 0.545 ± 0.0056 | 0.409 ± 0.0072 | 0.337 ± 0.019
15 | CC(c1cc2ccccc2s1)N(O)C(N)=O (stereo not drawn) [Zileuton] | 0.229 ± 0.004 | 0.295 ± 0.021 | 0.254 ± 0.011 | 0.223 ± 0.018 | 0.183 ± 0.0054 | 0.151 ± 0.0028 | 0.338 ± 0.022 | 0.352 ± 0.012 | 0.216 ± 0.029 | 0.216 ± 0.017 | 0.457 ± 0.011 | 0.403 ± 0.0065 | 0.3407 ± 0.00091
16 | C=CCc1ccccc1OCC(O)CNC(C)C (stereo not drawn) [Alprenolol hydrochloride] | 0.217 ± 0.0068 | 0.267 ± 0.013 | 0.259 ± 0.013 | 0.199 ± 0.023 | 0.156 ± 0.0022 | 0.145 ± 0.0043 | 0.322 ± 0.074 | 0.419 ± 0.027 | 0.183 ± 0.011 | 0.284 ± 0.059 | 0.446 ± 0.015 | 0.405 ± 0.013 | 0.363 ± 0.013
